Test results from PubChem BioAssay (NCATS).
Values without a mark were called inactive. The rule behind the calls is not given here.

test system: HIV-1 nucleocapsid protein NCp7 (binding to TG oligonucleotide); experiment: HIV Nucleocapsid (AID 346); details: HIV-1 NC / fluorescein-TGTGTGTG probe, fluorescence polarization;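 note: potency is for inhibitors that block NC binding and lower polarization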
Summary of the method: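 10 nM TG4xF probe with 100 nM nucleocapsid protein in high-salt Hepes pH 7.5 (250mM NaCl) containing 1uM ZnCl2 and reducing agents. Compound inhibition of binding was read as fluorescein polarization after 1 hr at room temperature.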
Potency is the fitted concentration of half-maximal effect.

Compound	Potency
Cc1noc(C)c1-c1cc(N2CCNCC2)ncn1	> 20 µM
Cn1c(=O)c(-c2cc(F)cc(F)c2)nc2cnc(Oc3cccc(Cl)c3)nc21	> 20 µM
CCNc1ncc2ncc(=O)n(Cc3cccc(OC)c3)c2n1	> 20 µM
Cn1cccc1C(=O)N1CCC2(CCN(C(=O)Nc3ccccc3)CC2)CC1	> 20 µM
CNc1ccnc(-c2ccccc2C(F)(F)F)n1	> 20 µM
CN(C)c1ccc(-c2nc(NC3CCNCC3)c3ccccc3n2)cc1	> 20 µM
N#Cc1cccc(-c2ccc3ncnc(NCc4cccs4)c3c2)c1	> 20 µM
Cc1noc(C)c1C(=O)N1CCC[C@@]2(CCN(c3ncccn3)C2)C1	> 20 µM
O=C(c1csnn1)N1CCC[C@@]2(CCN(c3ccncc3)C2)C1	> 20 µM
COc1cccc(Nc2ncc3ncc(=O)n(Cc4ccc(F)cc4)c3n2)c1	> 20 µM
Cn1c(=O)c(-c2cc(F)cc(F)c2)nc2cnc(Oc3ccccc3)nc21	> 20 µM
CC(=O)N1CCC[C@@]2(CCN(c3ncccn3)C2)C1	> 20 µM
CCNc1ncc2nc(-c3cccs3)c(=O)n(Cc3cccs3)c2n1	> 20 µM
Cc1noc(C)c1C(=O)N1CCC2(CCCN(c3ccccc3)C2)CC1	> 20 µM
COc1ccccc1-c1nc(NC2CC2)c2ccccc2n1	> 20 µM
Cc1cccc(CNc2ncnc3ccc(-c4ccccc4CN(C)C)cc23)c1	> 20 µM
COc1ccc(-n2c(=O)c(-c3cccc(C#N)c3)nc3cnc(N4CCNCC4)nc32)cc1	> 20 µM
COc1ccc(Oc2ncc3nc(C)c(=O)n(-c4ccc(OC)cc4)c3n2)cc1	> 20 µM
CCNc1ncc2nc(C)c(=O)n(CCOC)c2n1	> 20 µM
CCNc1ncc2nc(-c3cc(F)cc(F)c3)c(=O)n(C)c2n1	> 20 µM

Compound	Potency
COc1ccc(NC(=O)N2CCCC3(CCN(C(C)=O)CC3)C2)cc1	> 20 µM
COc1cccc(Cn2c(=O)cnc3cnc(N(C)C)nc32)c1	> 20 µM
CN(C)C(=O)c1ccc(-c2nccc(Nc3ccc(F)cc3)n2)cc1	> 20 µM
Clc1ccccc1-c1nc(NCc2cccs2)c2ccccc2n1	> 20 µM
COc1ccc(-n2c(=O)c(C)nc3cnc(N4CCNCC4)nc32)cc1	> 20 µM
O=C(Oc1ccccc1)N1CCC2(CC1)CCN(c1ccccc1)CC2	> 20 µM
CC(C)NC(=O)N1CC2(CCN(C(=O)c3cc(C(F)(F)F)cc(C(F)(F)F)c3)CC2)C1	> 20 µM
O=c1c(-c2cccs2)nc2cnc(Oc3cccc(Cl)c3)nc2n1C1CC1	> 20 µM
O=C(c1csnn1)N1CCC2(CCCN(Cc3cc(C(F)(F)F)cc(C(F)(F)F)c3)C2)CC1	> 20 µM
N#Cc1cccc(NC(=O)N2CC[C@@]3(CCCN(C(=O)c4ccco4)C3)C2)c1	> 20 µM
CCNc1ncc2ncc(=O)n(C)c2n1	> 20 µM
O=c1c(CCc2ccccc2)nc2cnc(N3CCNCC3)nc2n1CCc1ccccc1	> 20 µM
COc1cccc(-c2cncnc2NCCc2cnc[nH]2)c1	> 20 µM
COc1ccc(C(=O)N2CCC3(CC2)CCN(C(c2ccccc2)c2ccccc2)CC3)cc1	> 20 µM
O=C(c1cnccn1)N1CCC2(CC1)CN(c1cccc(-c3ccccc3)c1)C2	> 20 µM
CC(=O)N1CCC2(CC1)CN(C(c1ccccc1)c1ccccc1)C2	> 20 µM
COCCn1c(=O)c(-c2cn(C)c3ccccc23)nc2cncnc21	11.9 µM
Cc1nc2cnc(N(C)C)nc2n(CCc2ccccc2)c1=O	> 20 µM
CS(=O)(=O)N1CCC2(CCCN(c3ccncc3)C2)CC1	> 20 µM
COc1cccc(Cn2c(=O)c(C)nc3cnc(N4CCN(C)CC4)nc32)c1	> 20 µM
